Measured values as given in PubChem BioAssay (Tox21).
Active and inactive are the calls of the source. Calls follow the shape of the dose curve; as a rule, active = well fitted curve in the direction sought with a large enough effect in the repeat runs; inconclusive = weak or mixed curves; inactive = flat fitted curve, though single readings scatter.

Experiment: qHTS assay to test for compound auto fluorescence at 590 nm (red) in HEK293 cell free culture (AID 720683)
Conditions: cell-free medium autofluorescence, Ex540/Em590 red; series mostly up to 91.3 µM
Excerpt: U.S. Tox21 Program National Center for Advancing Translational Sciences [NCATS] NIH Chemical Genomics Center [NCGC] U.S. Environmental Protection Agency [EPA] National Institutes of Environmental Health Sciences [NIEHS] National Toxicology Program [NTP] U.S. Food and Drug Administration [FDA] Tox21 Assay Overview: Compound auto fluorescence often interferes with screening of the compound library against various biological targets and signaling pathways. Some of these compounds may have fluorophoric properties. Such properties may interfere with the assay outputs resulting in false positives and/or negatives. To decrease such complications and ensure the compound activities are relevant in terms of biological response, the Tox21 10K compound library was screened for auto fluorescence. From the fluorophores used as reporter signals in our screening assays, the auto fluorescence equivalencies of compounds against three fluorophores have been evaluated: Triamterene, Fluorescein and Rose Bengal sodium for blue, green and red fluorescence, respectively. The fluorescence intensities were measured using Excitation/Emission wavelengths at 405/460nm, 485/535nm and 540/590nm for blue, green and red labels, respectively. This assay includes the red fluorescence data.
Tox21 Assay Protocol Summary: 5 uL of culture medium (DMEM containing 10% FBS) per well was dispensed into black wall/clear bottom 1536-well plates using a Multidrop Combi Dispenser (ThermoFisher Scientific, Waltham, MA). After 23 nL compound or DMSO vehicle was transferred into assay plate by a pintool work station (Kalypsys, San Diego, CA), fluorescence intensities in the assay plates were measured by an Envision (PerkinElmer, Shelton, CT) plate reader using three labels for measuring blue, green and red fluorescence at […] 460, 535 and 590nm respectively.

SMILES	outcome
CC1(C)CC(N)CC(C)(CN)C1 (stereo not given)	inactive
CCOCC(=O)O	inactive
CC(O)CC(C)(C)O (stereo not given)	inactive
CC(C)(C)c1cc(Cc2cc(C(C)(C)C)c(O)c(C(C)(C)C)c2)cc(C(C)(C)C)c1O	inactive
COc1ccc(C)cc1N	inactive
COc1ccc(OC)cc1	inactive
CN/C(=C\[N+](=O)[O-])NCCSCc1csc(CN(C)C)n1	inactive
O=S(=O)(O)c1ccc(N=Nc2c(O)ccc3cc(S(=O)(=O)O)ccc23)cc1	inactive
Cc1ccc(S(=O)(=O)N=C=O)cc1	inactive
CCNc1ccccc1	inactive
CNC(=S)N(C)C	inactive
O=c1[nH]cnc2[nH]ncc12	inactive
CCO[Si](CCCN)(OCC)OCC	inactive
Cc1ccc([N+](=O)[O-])cc1S(=O)(=O)O	inactive
CC(=O)Oc1ccc(C)cc1	inactive
CN1C(=O)CC[C@H]1c1cccnc1	inactive
CCCCCCCCCCO	inactive
CC(=O)CCC=C(C)C	inactive
O=S(=O)(O)c1ccccc1	inactive
C=C(C)[C@H]1CC=C(C)C(=O)C1	inactive

SMILES	outcome
Brc1ccc(Br)c(Br)c1	inactive
CC(C)(Oc1ccc(CCNC(=O)c2ccc(Cl)cc2)cc1)C(=O)O	inactive
CCCCCCCCCCCCCCCCO	inactive
CC1(C)NC(=O)NC1=O	inactive
OCc1cccc(Oc2ccccc2)c1	inactive
OC1C(O)C(O)C(O)C(O)C1O (stereo not given)	inactive
CCNC(=S)NCC	inactive
CCCCCCCO	inactive
O=C(O)Cn1c(=O)n(Cc2ccc(Br)cc2F)c(=O)c2ccc(Cl)cc21	inactive
O=C(O)c1ccc(C(=O)O)c(C(=O)O)c1	inactive
CC1(C)S[C@@H]2[C@H](NC(=O)COc3ccccc3)C(=O)N2[C@H]1C(=O)O	inactive
COc1ccc(N)c(C)c1	inactive
COc1ccc(CCC(C)=O)cc1	inactive
COCCOC(=O)c1ccccc1C(=O)OCCOC	inactive
CCCCCCC=O	inactive
CN(C)CCOC(=O)COc1ccc(Cl)cc1	inactive
C[C@]12CC[C@@H]3c4ccc(O)cc4CC[C@H]3[C@@H]1C[C@@H](O)[C@@H]2O	inactive
C[C@]12CCC(=O)C=C1CC[C@@H]1[C@@H]2[C@@H](O)C[C@@]2(C)[C@H]1CC[C@]2(O)C(=O)CO	inactive
N#Cc1ccccc1	inactive
O=C(OCC1CCC2OC2C1)C1CCC2OC2C1 (stereo not given)	inactive
